The sample as a whole holds a higher share of hits than the screen did.
MgrA-DNA mod – S. aureus MgrA activity modulators, primary screen, biochemical, S. aureus Newman, fluorescence polarization. MgrA-DNA binding. inhibition, % (no concentration beside the values). hit rate 0.13% among 84,000; in the data active = inhibition above about 30%, passing the limit was not always enough;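 note: higher means less MgrA bound to DNA so lower polarization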
A number is an active result.

For O=C1CC(=O)c2ccc3c4c(ccc1c24)C(=O)CC3=O the results were MgrA-DNA mod 93.1.
CC1CCc2c(nc3ncnn3c2NCCC2CCCN2C)C1 (stereo not drawn) was read as MgrA-DNA mod inactive.
For CCN(CC)C(=O)c1ccc(Oc2nnnn2-c2ccccc2)c(OC)c1 the results were MgrA-DNA mod inactive.
CCN(CC)Cc1cc(C2N(C(C)=O)c3cccc4cccc(c34)N2C(C)=O)ccc1O was read as MgrA-DNA mod inactive.
`COC(=O)C(N=Cc1ccccc1)c1ccccc1` (stereo not drawn) gave MgrA-DNA mod inactive.
`CC(C)c1ccc(S(=O)(=O)Nc2cc(SCC(=O)O)c(O)c3ccccc23)cc1` gave MgrA-DNA mod 90.
Screening CCc1ccc(C2=CC(=O)C=CC2=O)cc1 returned MgrA-DNA mod inactive.
`CN1C(=O)/C(=C/c2ccc(-c3ccc(C(=O)O)cc3)o2)c2ccccc21` gave MgrA-DNA mod inactive.
Screening Cc1csc(N=C(N)N)n1 returned MgrA-DNA mod inactive.
For COC(=O)c1c(C)n(S(C)(=O)=O)c2ccc(NS(C)(=O)=O)cc12 the results were MgrA-DNA mod inactive.
CC(=O)Oc1c(Sc2c(F)c(F)c(F)c(F)c2F)c(C)nn1C(C)(C)C was read as MgrA-DNA mod inactive.
`O=C(O)c1cccc(-n2cccc2)c1` gave MgrA-DNA mod inactive.
`O=C1OC(c2ccccc2)OC(=O)C1=Cc1cccc(OCc2ccccc2)c1` (stereo not drawn) gave MgrA-DNA mod 56.
For Fc1ccc(C2Nc3ccc(Br)cc3C3C=CCC32)cc1 (stereo not drawn) the results were MgrA-DNA mod inactive.
Cc1cc(OCC(=O)NC(C)(C)C)cc(C)c1Cl was read as MgrA-DNA mod inactive.
O=C(CSc1nnc(-c2ccco2)c(-c2ccco2)n1)N1c2ccccc2Sc2ccc(Cl)cc21 was read as MgrA-DNA mod inactive.
`CCN1CC=C2C(C1)C(c1ccc(Cl)s1)C(C#N)=C(N)C2(C#N)C#N` (stereo not drawn) gave MgrA-DNA mod 42.
CC(C)(C)C1(C)OC(=O)C(=Cc2ccc(Br)o2)C(=O)O1 (stereo not drawn) was read as MgrA-DNA mod inactive.
Cc1nc(-c2ccncc2)ncc1-c1nsc(Nc2ccccc2)n1 was read as MgrA-DNA mod inactive.
Screening Cc1cc2c(cc1S(=O)(=O)NC(C)(C)C)OCC(=O)N2 returned MgrA-DNA mod inactive.
`CCSc1nnc(Cc2ccccc2)o1` gave MgrA-DNA mod inactive.
For CC(=O)Nc1sccc1C(=O)O the results were MgrA-DNA mod inactive.
O=S(=O)(c1ccccc1)c1ccc(N2CCCCC2)cc1 was read as MgrA-DNA mod inactive.
`CCCc1c(C)[nH]c2ccc(C(=O)O)cc2c1=S` gave MgrA-DNA mod 54.1.
Screening CCCN1CC=C2C(C1)C(c1ccc(C(=O)OC)cc1)C(C#N)=C(N)C2(C#N)C#N (stereo not drawn) returned MgrA-DNA mod inactive.
`Cc1ccc(S(=O)(=O)/C(C#N)=C/C2=Cc3ccccc3OC2)cc1` gave MgrA-DNA mod 62.
For CC(C)c1ccc(NC(=O)CNS(=O)(=O)c2ccccc2)cc1 the results were MgrA-DNA mod inactive.
For c1cc(CNc2ccc(N3CCCC3)cc2)ccn1 the results were MgrA-DNA mod 96.8.
CC(=O)c1ccc2c(c1)C1C=CCC1C(c1ccc(Cl)cc1Cl)N2 (stereo not drawn) was read as MgrA-DNA mod inactive.
`O=c1cc(O)c2sc3nc(-c4ccco4)cc(C(F)(F)F)c3c2[nH]1` gave MgrA-DNA mod 88.
Screening NC(C(=O)O)C(O)(c1ccccc1)C(F)(F)C(F)(F)F (stereo not drawn) returned MgrA-DNA mod inactive.
O=C1OC/C(=C(\O)c2ccc(Cl)cc2)C1=O was read as MgrA-DNA mod inactive.
Screening O=C(O)C1CCCN(Cc2ccco2)C1 (stereo not drawn) returned MgrA-DNA mod inactive.
For CC(C)c1ccc(C2C(C#N)=C(N)C(C#N)(C#N)C3=CCN(C)CC32)cc1 (stereo not drawn) the results were MgrA-DNA mod inactive.
CC(C)(C)c1ccc(CNC(=O)C2CCCN2S(=O)(=O)c2ccccc2)cc1 (stereo not drawn) was read as MgrA-DNA mod inactive.
For CC(C)(C)S(=O)(=O)c1ccsc1S(C)(=O)=O the results were MgrA-DNA mod inactive.
For CCCN(CCC)S(=O)(=O)c1ccc(C(=O)Nc2ccc(F)cc2F)cc1 the results were MgrA-DNA mod inactive.
Screening Cc1ccc(S(=O)(=O)/C(C#N)=C/c2ccccc2)cc1 returned MgrA-DNA mod inactive.
Screening CC(=O)N1C2=C(CCCC2)C(=O)NC12CCCCC2 returned MgrA-DNA mod inactive.
Cc1ccc(C)n1-c1cccc(N)c1 was read as MgrA-DNA mod inactive.
Screening Cc1onc(-c2ccccc2)c1CN1CCCCC1 returned MgrA-DNA mod inactive.
Screening O=C(c1ccc2ccccc2n1)N1CCCCC1 returned MgrA-DNA mod inactive.
Cc1ccc(C)n1-c1sccc1C(=O)O was read as MgrA-DNA mod 89.
`O=C(Nc1ccc(Cl)cc1)C1CC/C(=C\c2ccccc2)C1=O` (stereo not drawn) gave MgrA-DNA mod inactive.
Screening N#C/C(=C\c1ccc(/C=C(\C#N)S(=O)(=O)c2ccccc2)cc1)S(=O)(=O)c1ccccc1 returned MgrA-DNA mod inactive.
CCN(CC)CCCC(C)Nc1c2ccc(Cl)cc2nc2ccc(OC)cc12 (stereo not drawn) was read as MgrA-DNA mod 60.5.
O=C(C1CCCO1)N1CCN(c2ccc(Cl)c(Cl)c2)CC1 (stereo not drawn) was read as MgrA-DNA mod inactive.
CC1=C(C)C(=O)N(CCC(=O)O)C1=O was read as MgrA-DNA mod inactive.
For c1ccc2c(c1)CCN2Cn1nnc2ccccc21 the results were MgrA-DNA mod inactive.
For CC(C)(C)c1cc(C(F)(F)F)c2c(=O)n(-c3ccccc3)[nH]c2n1 the results were MgrA-DNA mod inactive.
For O=C(COc1ccccc1)ON1C(=O)CCC1=O the results were MgrA-DNA mod inactive.
Screening COC(=O)C(NC(=O)Nc1ccccc1)C(C)C (stereo not drawn) returned MgrA-DNA mod inactive.
`O=C(OCC1c2ccccc2-c2ccccc21)ON1C(=O)CCC1=O` gave MgrA-DNA mod 68.
`N=C1/C(=C/c2ccc(OCCOc3ccccc3)c(Cl)c2)C(=O)N=C2SC=CN12` gave MgrA-DNA mod inactive.
For CCc1ccc(N2C(=O)/C(=C/c3ccc(OCC(=O)O)c(OC)c3)C(=O)NC2=S)cc1 the results were MgrA-DNA mod inactive.
For Cc1cc(C)c(C#N)c(SC2CCc3ccccc3C2=O)n1 (stereo not drawn) the results were MgrA-DNA mod inactive.
For FC(F)(F)c1cc(-c2ccco2)nc(-n2cccn2)n1 the results were MgrA-DNA mod inactive.
`N#Cc1c(-c2ccco2)cc(-c2cccs2)[nH]c1=O` gave MgrA-DNA mod 55.2.
`Cc1ccc(N2C(=O)NC(=O)/C(=C/c3cc(Br)c(O)cc3O)C2=O)cc1` gave MgrA-DNA mod inactive.
O=C1CC(=O)c2c1cccc2[N+](=O)[O-] was read as MgrA-DNA mod inactive.
For O=C(Nc1ccc(N2CCCCC2)cc1)c1ccncc1 the results were MgrA-DNA mod inactive.
Screening O=C1c2ccccc2CC1Sc1nnc(-c2ccco2)c(-c2ccco2)n1 (stereo not drawn) returned MgrA-DNA mod 95.7.
O=C(/C=C/Nc1ccccc1C(F)(F)F)c1ccco1 was read as MgrA-DNA mod 93.
`N#C/C(=C/c1ccc(-c2cccc(C(F)(F)F)c2)o1)c1ccc(C#N)cc1` gave MgrA-DNA mod inactive.
Screening CN(C)Cc1ccc(CSCCNC(=O)Nc2ccc(Cl)cc2)o1 returned MgrA-DNA mod inactive.
Screening COC(=O)c1cc(S(N)(=O)=O)c(C)o1 returned MgrA-DNA mod inactive.
`CSC(=NCCC1CC1(Cl)Cl)NC#N` (stereo not drawn) gave MgrA-DNA mod inactive.
CCCc1nc2cc(Cl)c(Cl)cc2nc1C was read as MgrA-DNA mod inactive.
Screening CCN(CC)S(=O)(=O)c1cccc(-c2[nH]c3ccccc3[n+]2-c2ccccn2)c1 returned MgrA-DNA mod inactive.

Screening results from PubChem.
